From PubChem BioAssay (Tox21)
Inconclusive results are not listed. Active and inactive are the calls of the source. Unless noted, the call rests on the fitted dose curve; in most records, active means well fitted curve in the direction sought with a large enough effect in the repeat runs; inconclusive means weak or mixed curves; inactive means no such curve, though single readings can be large; an effect the other way counts as inactive or inconclusive.

Legend:
[1] = molecular target: Estrogen receptor beta (Homo sapiens) (UniProt Q92731); experiment: qHTS assay to identify small molecule agonists of the estrogen receptor beta (ER-beta) signaling pathway (AID 1259377; active means well fitted activation curve with a large enough effect in the signal ratio in the repeat runs, not every such curve was filed as active; the % refers to the signal ratio)
Sequence of Estrogen receptor beta (Homo sapiens) (Q92731 whole entry, looked up): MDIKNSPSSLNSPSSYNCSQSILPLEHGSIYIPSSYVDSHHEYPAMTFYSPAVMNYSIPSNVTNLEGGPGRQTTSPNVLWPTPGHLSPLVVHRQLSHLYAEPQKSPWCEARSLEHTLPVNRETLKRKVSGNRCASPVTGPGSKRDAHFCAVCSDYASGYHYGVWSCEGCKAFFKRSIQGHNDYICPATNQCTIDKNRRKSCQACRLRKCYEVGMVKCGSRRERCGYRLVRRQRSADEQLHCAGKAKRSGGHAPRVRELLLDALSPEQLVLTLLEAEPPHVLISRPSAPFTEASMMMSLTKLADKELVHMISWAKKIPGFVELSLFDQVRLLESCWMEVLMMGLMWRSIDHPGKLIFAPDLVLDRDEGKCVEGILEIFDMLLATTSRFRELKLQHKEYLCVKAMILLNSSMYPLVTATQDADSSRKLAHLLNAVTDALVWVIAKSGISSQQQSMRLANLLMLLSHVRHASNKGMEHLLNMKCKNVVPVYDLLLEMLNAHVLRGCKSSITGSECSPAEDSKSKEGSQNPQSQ
Outline: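 Screening used GripTite ER-beta-UAS-bla cells held in 2% charcoal-stripped FBS medium. After overnight (16 hr) compound incubation at 37C, beta-lactamase activity was detected with a FRET substrate by fluorescence.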

[2] = molecular target: Estrogen receptor beta (Homo sapiens) (UniProt Q92731); experiment: qHTS assay to identify small molecule antagonists of the estrogen receptor beta (ER-beta) signaling pathway (AID 1259378; active means well fitted inhibition curve with a large enough effect in the signal ratio in the repeat runs, not every such curve was filed as active; the % refers to the signal ratio)
Outline: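 ER-beta-UAS-bla HEK293T cells in 2% charcoal-stripped FBS medium treated with compound plus 1nM final 17-beta-estradiol for 16 hr at 37C. Beta-lactamase reporter read by FRET substrate fluorescence after 2 hours at room temperature.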

[3] = qHTS assay to identify small molecule agonists of the androgen receptor (AR) signaling pathway in the presence of an antagonist - cell viability counter screen (AID 1259379);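 further: MDA-kb2 human breast cancer cells carrying an MMTV luciferase reporter; series mostly up to about 92 µM; nearly all actives have a fitted effect of over 25% in size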
Outline: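 Seed MDA-kb2 at 3,000 cells/well; incubate 5 hr, 37C, 0% CO2. Add nilutamide to 3.0uM final, then pin compounds at 15 concentrations. Incubate 16 hr. Add CellTiter-Fluor at 15 hr, read fluorescence after 1 hr.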

[4] = qHTS assay to identify small molecule agonists of the estrogen receptor beta (ER-beta) signaling pathway - cell viability counter screen (AID 1259380); further: nearly all actives have a fitted effect of over 30% in size
Outline: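 CellTiter-Glo read, 30 min RT, same wells as bla assay; cells ER-beta-UAS-bla HEK293T; 16 hr compound, 37C; medium 2% charcoal-stripped FBS.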

[5] = qHTS assay to identify small molecule antagonists of the estrogen receptor beta (ER-beta) signaling pathway - cell viability counter screen (AID 1259382); further: series mostly up to about 92 µM; nearly all actives have a fitted effect of over 55% in size
Outline: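 In this multiplexed counter screen, cells were seeded at 2,000 per well in medium with 2% charcoal-stripped FBS and incubated 6 hr before compound and 1nM final E2 were added. Sixteen hours later, ATP-based luminescence reported viability.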

[6] = qHTS assay to identify small molecule agonists or antagonists of the thyroid stimulating hormone receptor (TSHR) signaling pathway - wild type cell line counter screen (AID 1259384; calls by dose curve)
Outline: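 Wild-type Hek293 cells, 800/well, 18 h at 37C, then compound with Ro20-1724 for 30 min RT. cAMP by HTRF (cAMP-d2/anti-cAMP cryptate), 1 h RT, fluorescence read. 15 concentrations, triplicates.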

[7] = molecular target: Thyrotropin receptor (Homo sapiens) (UniProt P16473); experiment: qHTS assay to identify small molecule antagonists of the thyroid stimulating hormone receptor (TSHR) signaling pathway (AID 1259385; calls by dose curve; further: nearly all actives have a fitted effect of over 20% in size)
Sequence of Thyrotropin receptor (Homo sapiens) (P16473 whole entry, looked up): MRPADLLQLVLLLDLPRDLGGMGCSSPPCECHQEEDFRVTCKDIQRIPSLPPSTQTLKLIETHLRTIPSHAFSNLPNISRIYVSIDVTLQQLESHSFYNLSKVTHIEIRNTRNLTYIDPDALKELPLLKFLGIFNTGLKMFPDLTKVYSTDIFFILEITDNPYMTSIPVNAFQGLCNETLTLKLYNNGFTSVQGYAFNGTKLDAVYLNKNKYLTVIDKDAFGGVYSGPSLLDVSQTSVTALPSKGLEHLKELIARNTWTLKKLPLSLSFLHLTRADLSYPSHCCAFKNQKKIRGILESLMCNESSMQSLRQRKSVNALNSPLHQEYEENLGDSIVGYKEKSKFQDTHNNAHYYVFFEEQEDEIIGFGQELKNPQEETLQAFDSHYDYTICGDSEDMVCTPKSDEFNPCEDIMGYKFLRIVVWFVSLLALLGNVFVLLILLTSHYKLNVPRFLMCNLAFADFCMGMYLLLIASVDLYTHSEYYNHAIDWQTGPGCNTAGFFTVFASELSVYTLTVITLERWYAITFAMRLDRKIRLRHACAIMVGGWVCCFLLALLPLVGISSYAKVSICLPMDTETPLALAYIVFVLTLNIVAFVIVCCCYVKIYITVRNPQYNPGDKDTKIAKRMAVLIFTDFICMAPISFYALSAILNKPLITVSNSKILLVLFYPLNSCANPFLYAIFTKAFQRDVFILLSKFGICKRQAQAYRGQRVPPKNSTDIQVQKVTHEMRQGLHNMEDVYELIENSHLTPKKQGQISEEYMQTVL
Outline: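 TSHR-HEK293 cells (800/well) plated 18 h, then compounds with Ro20-1724 and TSH at 1.5 ng/mL final, 30 min at room temperature. cAMP quantified by HTRF (cAMP-d2/anti-cAMP-cryptate, 1 h); 15 concentrations in triplicate.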

[8] = qHTS assay to identify small molecule agonists of the estrogen receptor alpha (ER-alpha) signaling pathway in the presence of an antagonist - cell viability counter screen (AID 1259386);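 further: series mostly up to about 92 µM; cells exposed to compounds for 22 h at 37 °C before the viability read; nearly all actives have a fitted effect of over 30% in size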
Outline: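 Viability counter screen using VM7Luc4E2 (full-length ER-alpha, four ERE-luciferase). The cells were treated with compounds alongside ICI-182,780 10.0nM for 22hr, and live-cell protease fluorescence was quantified with CellTiter-Fluor.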

[9] = molecular target: Progesterone receptor (Homo sapiens) (UniProt P06401); experiment: qHTS assay to identify small molecule agonists of the progesterone receptor (PR) signaling pathway (AID 1346784; calls by dose curve; further: nearly all actives have a fitted effect of over 30% in size)
Sequence of Progesterone receptor (Homo sapiens) (P06401 whole entry, looked up): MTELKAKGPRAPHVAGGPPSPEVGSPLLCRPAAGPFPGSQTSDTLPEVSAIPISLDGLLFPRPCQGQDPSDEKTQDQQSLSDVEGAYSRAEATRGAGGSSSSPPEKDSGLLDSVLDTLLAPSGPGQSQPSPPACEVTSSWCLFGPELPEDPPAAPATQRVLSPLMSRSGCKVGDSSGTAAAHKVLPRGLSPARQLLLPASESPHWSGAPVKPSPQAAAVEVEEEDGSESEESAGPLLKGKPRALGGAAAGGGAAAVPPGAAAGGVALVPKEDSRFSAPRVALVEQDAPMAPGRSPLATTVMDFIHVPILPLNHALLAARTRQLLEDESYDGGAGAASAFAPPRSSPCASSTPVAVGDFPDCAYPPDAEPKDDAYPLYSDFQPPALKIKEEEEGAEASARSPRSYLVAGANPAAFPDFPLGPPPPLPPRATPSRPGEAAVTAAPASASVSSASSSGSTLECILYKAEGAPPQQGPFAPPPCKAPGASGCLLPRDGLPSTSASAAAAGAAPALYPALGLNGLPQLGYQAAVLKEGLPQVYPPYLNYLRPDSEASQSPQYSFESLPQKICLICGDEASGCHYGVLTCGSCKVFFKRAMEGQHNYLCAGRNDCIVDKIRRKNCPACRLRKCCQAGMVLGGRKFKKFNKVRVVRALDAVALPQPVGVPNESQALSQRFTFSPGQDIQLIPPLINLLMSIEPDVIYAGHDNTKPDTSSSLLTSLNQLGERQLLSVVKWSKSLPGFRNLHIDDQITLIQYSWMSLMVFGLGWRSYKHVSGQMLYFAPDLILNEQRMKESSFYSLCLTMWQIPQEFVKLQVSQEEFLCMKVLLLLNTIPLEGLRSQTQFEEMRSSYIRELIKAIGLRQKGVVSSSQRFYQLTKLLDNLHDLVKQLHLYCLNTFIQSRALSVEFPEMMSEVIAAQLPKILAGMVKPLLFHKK
Outline: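 Seed PR-UAS-bla HEK 293T cells (2% charcoal-stripped FBS), incubate 6 hr at 37C; add compounds in DMSO, 16 hr at 37C; add LiveBLAzer B/G substrate, 2 hr RT; read fluorescence intensity.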

[10] = molecular target: Progesterone receptor (Homo sapiens) (UniProt P06401); experiment: qHTS assay to identify small molecule antagonists of the progesterone receptor (PR) signaling pathway (AID 1346795; active means well fitted inhibition curve with a large enough effect in the signal ratio in the repeat runs, not every such curve was filed as active; the % refers to the signal ratio)
Outline: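 Screening used a GripTite HEK293T line with PR-responsive UAS-beta-lactamase. Cells were challenged with compound in the presence of 1 nM R5020 final for 16 hr at 37C; B/G FRET substrate, 2 hr room temperature, fluorescence.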

[11] = qHTS assay to identify small molecule antagonists of the progesterone receptor (PR) signaling pathway - cell viability counter screen (AID 1346798); further: series mostly up to about 92 µM; nearly all actives have a fitted effect of over 50% in size
Outline: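 Measures cytotoxicity in parallel with the PR antagonist reporter read: HEK293T PR-UAS-bla cells get compound and R5020 for 16 hr, and remaining viable cells are quantified by CellTiter-Glo luminescence.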

[12] = qHTS assay to identify small molecule agonists of the progesterone receptor (PR) signaling pathway - cell viability counter screen (AID 1346799; calls by dose curve; further: nearly all actives have a fitted effect of over 45% in size)
Outline: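 Using the same plates as the PR reporter screen, HEK293T PR-UAS-bla cells received compounds for 16 hr at 37C and were then lysed with CellTiter-Glo; luminescence was read 30 min later at room temperature.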

[13] = qHTS assay to identify small molecule antagonists of the TGF-beta/Smad signaling pathway - cell viability counter screen (AID 1346824); further: nearly all actives have a fitted effect of over 50% in size
Outline: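 SBE-bla HEK 293T cells, incubated overnight, then compound plus 0.25 ng/mL TGF-beta1 (stock added) for 5 hr at 37 C. Viability was read in the same wells by CellTiter-Glo luminescence after 30 min at room temperature.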

[14] = qHTS assay to identify small molecule agonists of the TGF-beta/Smad signaling pathway - cell viability counter screen (AID 1346829); further: top concentration of the series differs between compounds; nearly all actives have a fitted effect of over 45% in size
Outline: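 Luminescence from CellTiter-Glo, read after a 30 min room-temperature incubation, gives cell viability of SBE-bla HEK 293T cells treated 5 hr with compounds at 37 C.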

[15] = qHTS assay to identify small molecule agonists of the TGF-beta/Smad signaling pathway (AID 1346859; active means well fitted activation curve with a large enough effect in the signal ratio in the repeat runs, not every such curve was filed as active; the % refers to the signal ratio; further: series mostly up to about 77 µM)
Outline: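 Beta-lactamase reporter activity downstream of Smad binding elements was measured in stably transfected HEK 293T cells; compounds were incubated for 5 hr, substrate for 2 hr at room temperature.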

[16] = molecular target: Thyrotropin-releasing hormone receptor (Homo sapiens) (UniProt P34981); experiment: qHTS assay to identify small molecule antagonists of the thyrotropin-releasing hormone receptor (TRHR) signaling pathway (AID 1346877; active means well fitted inhibition curve with a large enough effect in the repeat runs, not every such curve was filed as active; further: series mostly up to about 51 µM)
Sequence of Thyrotropin-releasing hormone receptor (Homo sapiens) (P34981 whole entry, looked up): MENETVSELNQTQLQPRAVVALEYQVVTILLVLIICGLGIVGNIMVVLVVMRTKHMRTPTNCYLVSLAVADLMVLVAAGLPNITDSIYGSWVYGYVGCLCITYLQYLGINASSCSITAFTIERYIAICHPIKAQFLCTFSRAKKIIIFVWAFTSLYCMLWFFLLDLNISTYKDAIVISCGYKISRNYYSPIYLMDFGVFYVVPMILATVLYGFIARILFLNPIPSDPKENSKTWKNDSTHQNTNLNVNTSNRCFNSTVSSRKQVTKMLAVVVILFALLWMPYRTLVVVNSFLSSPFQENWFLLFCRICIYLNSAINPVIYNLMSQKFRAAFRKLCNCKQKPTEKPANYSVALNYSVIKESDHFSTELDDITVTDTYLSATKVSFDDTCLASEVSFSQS
Outline: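 Following an 18 h incubation at 37 °C and a 2 h calcium dye load, TRHR-HEK293 cells were exposed to compound (5 min, room temperature) and challenged with TRH, 1 nM final.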

[17] = molecular target: Thyrotropin-releasing hormone receptor (Homo sapiens) (UniProt P34981); experiment: qHTS assay to identify small molecule agonists of the thyrotropin-releasing hormone receptor (TRHR) signaling pathway (AID 1346891; calls by dose curve;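 further: HEK293 cells expressing TRHR with calcium dye readout; series mostly up to about 58 µM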)
Outline: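 Overnight-plated (18 h, 37 °C, 5% CO2) TRHR-Hek293 cells; 2 h calcium dye at 37 °C; compound in DMSO; 3-min kinetic fluorescence read.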

[18] = molecular target: Estrogen receptor (Homo sapiens) (UniProt P03372); experiment: qHTS assay to identify small molecule agonists of the estrogen receptor alpha (ER-alpha) signaling pathway in the presence of an antagonist (AID 1259383; calls by dose curve; further: top concentration of the series differs between compounds; nearly all actives have a fitted effect of over 15% in size)
Sequence of Estrogen receptor (Homo sapiens) (P03372 whole entry, looked up): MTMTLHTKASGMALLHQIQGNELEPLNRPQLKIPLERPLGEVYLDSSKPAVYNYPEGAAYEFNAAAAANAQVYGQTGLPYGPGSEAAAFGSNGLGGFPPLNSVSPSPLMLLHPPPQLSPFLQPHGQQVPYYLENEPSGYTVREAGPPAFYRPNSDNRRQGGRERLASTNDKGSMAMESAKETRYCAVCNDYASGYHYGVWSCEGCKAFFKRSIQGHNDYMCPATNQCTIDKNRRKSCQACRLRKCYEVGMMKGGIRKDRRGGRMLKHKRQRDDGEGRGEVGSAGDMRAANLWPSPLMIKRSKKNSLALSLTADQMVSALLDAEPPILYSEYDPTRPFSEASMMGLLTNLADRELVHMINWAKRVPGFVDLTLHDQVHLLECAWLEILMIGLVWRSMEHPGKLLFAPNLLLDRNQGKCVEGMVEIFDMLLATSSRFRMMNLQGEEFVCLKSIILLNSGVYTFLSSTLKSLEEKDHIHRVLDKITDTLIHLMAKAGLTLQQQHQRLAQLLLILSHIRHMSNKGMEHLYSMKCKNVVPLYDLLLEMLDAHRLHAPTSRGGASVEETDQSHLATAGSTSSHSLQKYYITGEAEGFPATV
Outline: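 Stably transfected VM7Luc4E2 reporter cells, kept 5 days in charcoal-stripped serum, received ICI-182,780 at 10.0nM final before compound addition. Following 22hr incubation at 37C and 5% CO2, luciferase signal was read by luminescence.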

[19] = molecular target: Androgen receptor (Homo sapiens) (UniProt P10275); experiment: qHTS assay to identify small molecule agonists of the androgen receptor (AR) signaling pathway in the presence of an antagonist (AID 1259381; calls by dose curve; further: nearly all actives have a fitted effect of over 15% in size)
Sequence of Androgen receptor (Homo sapiens) (P10275 whole entry, looked up): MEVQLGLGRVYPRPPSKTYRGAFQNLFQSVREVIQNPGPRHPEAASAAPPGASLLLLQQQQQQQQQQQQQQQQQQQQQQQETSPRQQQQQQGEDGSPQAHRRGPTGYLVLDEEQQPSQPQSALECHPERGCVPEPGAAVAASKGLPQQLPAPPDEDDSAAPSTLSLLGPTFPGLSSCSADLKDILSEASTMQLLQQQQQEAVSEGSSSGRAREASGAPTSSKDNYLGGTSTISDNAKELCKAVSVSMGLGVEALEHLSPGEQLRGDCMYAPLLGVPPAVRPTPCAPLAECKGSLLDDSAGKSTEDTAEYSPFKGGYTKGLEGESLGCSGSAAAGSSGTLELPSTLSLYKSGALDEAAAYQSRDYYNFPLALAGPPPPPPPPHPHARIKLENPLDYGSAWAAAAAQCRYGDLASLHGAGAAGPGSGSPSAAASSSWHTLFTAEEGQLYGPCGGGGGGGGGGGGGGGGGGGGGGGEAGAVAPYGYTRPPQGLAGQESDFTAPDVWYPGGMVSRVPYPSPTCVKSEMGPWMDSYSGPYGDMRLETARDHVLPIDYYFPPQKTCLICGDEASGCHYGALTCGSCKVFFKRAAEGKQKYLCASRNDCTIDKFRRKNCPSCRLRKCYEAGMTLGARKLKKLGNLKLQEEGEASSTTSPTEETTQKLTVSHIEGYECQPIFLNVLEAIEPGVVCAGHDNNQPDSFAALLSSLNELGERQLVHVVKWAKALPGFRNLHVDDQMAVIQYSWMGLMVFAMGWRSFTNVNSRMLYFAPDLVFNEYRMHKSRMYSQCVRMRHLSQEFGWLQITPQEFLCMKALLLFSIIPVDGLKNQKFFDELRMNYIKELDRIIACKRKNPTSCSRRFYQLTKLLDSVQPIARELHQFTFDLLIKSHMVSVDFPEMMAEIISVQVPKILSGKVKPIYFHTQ
Outline: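 Test compounds at 15 concentrations were incubated for 16hr with MDA-kb2 reporter cells in presence of 3.0uM nilutamide (final). Signal: ONE-Glo luciferase luminescence.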

Measured: Potency

CCO[Si](OCC)(OCC)c1ccccc1
not listed: [18] | [19]
inactive: all other assays above

O=[N+]([O-])c1ccc(/C=N\O)o1
not listed: [19]
inactive: all other assays above

CC(=O)OCC(=O)[C@@]1(O)[C@H](C)C[C@H]2[C@@H]3CCC4=CC(=O)C=C[C@]4(C)[C@@]3(F)[C@@H](O)C[C@@]21C
not listed: [9] | [10] | [12] | [18] | [19]
inactive: all other assays above

CC[N+](CC)(CC)CCOc1cccc(OCC[N+](CC)(CC)CC)c1OCC[N+](CC)(CC)CC
not listed: [3] | [16] | [17] | [18]
inactive: all other assays above

Cc1ncc([C@@H](CCCCCCc2ccc3c(n2)NCCC3)CC(=O)O)cn1
not listed: [6] | [7] | [8] | [10] | [12] | [19]
inactive: all other assays above

CCCCCCCCN1CCCC1=O
not listed: [11] | [12] | [18] | [19]
inactive: all other assays above
